# Assay outcomes deposited in PubChem by Broad Institute.
# Shown are actives, neighbours in structure and some others; about 2.8% of the full set was active somewhere.
# NSD2 HMT inh = NSD2 histone methyltransferase inhibitors, primary screen, biochemical, AlphaScreen, single concentration, set 2 | NSD2 peptide methylation, 120 min | inhibition, % at 12.5 µM | actives 0.54% (n = 310,000) | AID 743445, 2014; in the data active means inhibition above about 50%
# Target sequence (O96028 whole entry, looked up): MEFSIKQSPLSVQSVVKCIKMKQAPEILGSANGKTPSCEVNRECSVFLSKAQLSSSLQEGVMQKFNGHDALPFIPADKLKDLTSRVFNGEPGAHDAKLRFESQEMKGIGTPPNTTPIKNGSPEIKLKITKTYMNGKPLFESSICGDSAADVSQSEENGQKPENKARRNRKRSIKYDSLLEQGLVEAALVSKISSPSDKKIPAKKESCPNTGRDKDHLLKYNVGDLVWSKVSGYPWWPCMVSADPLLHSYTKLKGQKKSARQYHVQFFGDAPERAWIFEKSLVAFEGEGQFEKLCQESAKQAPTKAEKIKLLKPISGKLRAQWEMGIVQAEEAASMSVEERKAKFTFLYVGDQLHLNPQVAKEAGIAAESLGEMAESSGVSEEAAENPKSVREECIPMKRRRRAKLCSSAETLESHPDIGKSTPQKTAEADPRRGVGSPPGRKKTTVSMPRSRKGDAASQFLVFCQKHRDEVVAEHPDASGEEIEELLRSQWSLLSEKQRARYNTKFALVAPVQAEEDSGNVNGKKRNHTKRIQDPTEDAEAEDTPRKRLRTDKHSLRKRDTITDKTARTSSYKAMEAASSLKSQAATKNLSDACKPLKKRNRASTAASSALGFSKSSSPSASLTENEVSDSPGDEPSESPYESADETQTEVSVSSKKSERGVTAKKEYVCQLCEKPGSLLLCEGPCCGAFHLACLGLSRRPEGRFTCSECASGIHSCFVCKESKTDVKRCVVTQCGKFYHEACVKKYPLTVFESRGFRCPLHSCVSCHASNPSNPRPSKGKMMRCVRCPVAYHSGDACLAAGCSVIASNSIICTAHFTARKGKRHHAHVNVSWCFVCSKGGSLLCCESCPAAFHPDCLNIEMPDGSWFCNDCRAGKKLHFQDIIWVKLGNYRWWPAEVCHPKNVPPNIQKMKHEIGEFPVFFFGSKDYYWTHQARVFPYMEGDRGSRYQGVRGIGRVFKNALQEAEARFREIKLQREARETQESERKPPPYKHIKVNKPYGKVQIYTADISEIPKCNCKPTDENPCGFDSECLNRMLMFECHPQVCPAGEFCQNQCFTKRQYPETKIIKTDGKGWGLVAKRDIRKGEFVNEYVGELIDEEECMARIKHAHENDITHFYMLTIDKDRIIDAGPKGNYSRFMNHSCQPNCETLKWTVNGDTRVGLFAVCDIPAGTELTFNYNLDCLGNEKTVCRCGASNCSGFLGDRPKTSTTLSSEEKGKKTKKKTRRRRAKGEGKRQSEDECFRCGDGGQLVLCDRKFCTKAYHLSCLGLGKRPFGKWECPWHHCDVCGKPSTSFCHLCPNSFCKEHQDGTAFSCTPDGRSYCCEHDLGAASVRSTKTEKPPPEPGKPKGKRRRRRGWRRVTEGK
# EBV LMP1 NFkB = EBV LMP1-driven NF-kappaB luciferase reporter inhibitors, primary screen, cell-based, luminescence, single point; inhibition, % at 12.5 µM; AID 504558, 2011; LMP1-induced NF-kappaB luciferase reporter cells; actives 0.69% (n = 350,000); in the data active means inhibition above about 41%; inconclusive means no clear call, values can overlap the other calls;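 further: 0% = neutral control wells and 100% = reference inhibitor control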
# Shn3 3UTR inh = reduction of Shn3 3'UTR firefly luciferase signal, primary screen, Schnurri-3 inhibitor project, cell-based, Clone20 osteoblasts, set 2 | Clone20 osteoblast Shn3 3'UTR firefly luciferase, 24 h | inhibition, % at 12.5 µM | actives 0.52% (n = 360,000) | AID 588674, 2011;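 active means mean inhibition of at least 75% with every replicate also reaching 75%; inconclusive means mean inhibition at least 75% but some replicate below; inactive means mean inhibition below 75%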;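 further: 0% = median of neutral control wells and 100% = pilot-screen positive control compound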
# Env fusion inh = inhibitors of HIV-1 Env-driven cell-cell fusion, primary screen, HeLa-JRFL effector, CEM21 target cells, luciferase. inhibition, % at 12.3 µM. actives 1.1% (n = 360,000);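 active means mean replicate inhibition score of at least 50 and every replicate individually at or above 50; inconclusive means only one of the two criteria met; inactive means mean below 50 and not all replicates reaching 50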;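 further: 0% = plate neutral controls and 100% = maraviroc near 300 nM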
# PAX8 reporter = inhibitors of PAX8-driven TPO luciferase reporter, primary screen, RMG-I cells, single concentration. actives 1.2% (n = 360,000). inhibition, % at 12.6 µM. SteadyGlo, 24 h. AID 652154, 2013;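 active means mean replicate inhibition at least 60% with every replicate also reaching 60%; inconclusive means only one of the two criteria is met; inactive means mean below 60% and not all replicates reaching 60%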;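 further: luciferase light reporting Pax8 driven TPO promoter activity; plate controls were median of neutral control wells for no effect and mitoxantrone controls for full effect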
# Glyco luc inh = increase of ERlucT glycosylation luciferase signal, primary screen, N-linked glycosylation inhibitor project, D54 ERlucT cells, luminescence, set 2; D54 ERlucT glycosylation luciferase reporter, 24 h; percent of 100 nM tunicamycin response; reporter increase, % at 12.5 µM; actives 0.23% (n = 360,000); AID 588692, 2011;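 active means mean luciferase reporter signal, scaled so untreated is 0 and the glycosylation-blocking control 100, at or above a set limit in every replicate; inconclusive means mean reaches the limit but not every replicate does; inactive means mean below the limit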;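 further: luciferase carries N-glycosylation sites so blocking glycosylation raises the light; 0% = median of neutral control wells and 100% = median of 100 nM tunicamycin wells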
# An asterisk follows results filed as active; i = inactive; ? = inconclusive; nt = no result shown; [ ] = remark or other dose.
SMILES,NSD2 HMT inh,EBV LMP1 NFkB,Shn3 3UTR inh,Env fusion inh,PAX8 reporter,Glyco luc inh
CO[C@@H]1CN(C)C(=O)c2ccc(NC(=O)C3CC3)cc2OC[C@@H](C)N(C(=O)NC(C)C)C[C@H]1C,nt,nt,nt,nt,0.0,nt
CCc1nnc(NC(=O)c2nc(S(=O)(=O)Cc3ccc(C)cc3)ncc2Cl)s1,1.1,10.2,93.7*,-5.3,6.1,10.8
COc1ccccc1C(CC(=O)Nc1ccc(C)c(C)c1)c1ccc(OC(C)C)cc1 (stereo not given),-3.0,4.2,26.0,9.8,11.9,-5.4
COc1ccc(Br)cc1/C=N/NC(=O)c1ccc(COc2ccc3c(c2)CCC3)o1,43.1,-6.8,-16.8,nt,nt,2.0
CO[C@H]1CN(C)C(=O)c2cc(NC(=O)C3CCCC3)ccc2OC[C@H](C)N(C)C[C@H]1C,nt,nt,nt,nt,3.9,nt
c1ccc(-c2ccc3c(c2)c2c4n3CCN=C4CCC2)cc1,1.2,4.6,1.2,59.7*,nt,-4.1
C[C@@H]1CN([C@@H](C)CO)C(=O)Cc2cc(NS(=O)(=O)c3ccc(Cl)cc3)ccc2O[C@@H]1CN(C)CC1CCCCC1,nt,nt,nt,-5.9[16.7 µM],106.3*,nt
CN1CCN(c2ccccc2NC(=O)C(Cc2ccccc2)n2cccc2)CC1 (stereo not given),nt,-7.1,-13.0,77.5*,-2.6,-2.6
CCC(C(=O)NC(C)(C)C)n1c(C(c2ccccc2)c2ccccc2)nc2ccccc21 (stereo not given),nt,nt,nt,86.0*,3.8,nt
CCN(CC)S(=O)(=O)c1cc([N+](=O)[O-])ccc1NNC(=O)Nc1ccc(Cl)c(Cl)c1,-3.6,45.7*,nt,97.0*,88.7*,-10.0
COc1cccc(/C=N/NC(=O)c2ccc3nc[nH]c3c2)c1O,-0.9,14.0,16.2,9.6,-66.3,2.8
Cc1cc(Cl)c(S(=O)(=O)N2CCCCCC2)cc1OCC(=O)NC1CCCCC1,-0.7,8.4,16.4,50.5*,12.4,-1.9
COc1cccc(/C=N\NC(=O)c2ccc(C)nc2)c1,-1.2,86.1*,-28.7,-1.9,-25.5,4.2
C=CC(=O)Nc1cccc(Oc2ccnc(Nc3ccc(N4CCN(C)CC4)cc3)n2)c1,nt,35.4,65.5,?,74.5*,-14.4
Cc1ncc(CO)c2cc(C(=O)Nc3cccc(F)c3)c(=Nc3cccc(C(N)=O)c3)oc12,-2.3,-2.4,-15.2,-6.4,-3.1,-1.7
CCCNC(=O)N1CC2(C1)CN(C(=O)COC)[C@H](CO)c1[nH]c3cc(OC)ccc3c12,nt,nt,nt,nt,60.7*,nt
CCCN(CCC)c1ncnc2nc[nH]c12,nt,48.0*,6.9,61.8*,-28.3,-11.6
C[C@@H](NC(=O)C[C@@H]1C[C@@H]2c3cc(NC(=O)c4cccnc4)ccc3O[C@@H]2[C@@H](CO)O1)c1ccccc1,nt,nt,nt,-2.3[16.7 µM],-13.3,nt
O=C(NCC[C@H]1CC[C@H](NC(=O)c2cnccn2)[C@@H](CO)O1)Nc1ccc(F)cc1,nt,nt,nt,17.9[16.7 µM],-13.0,nt
CC1CCCC(C)N1/N=C/c1ccc(O)c(O)c1 (stereo not given),60.0*,1.6,-2.2,-0.4,-3.1,-0.9
C=CCC[C@H](Cc1ccc(F)cc1)C(=O)OC[C@@H](Cc1c[nH]c2ccccc12)NC(=O)[C@@H](CC=C)CC(=O)N[C@@H](CO)Cc1ccccc1,nt,-8.7,18.3,-1.7,77.7*,-1.2
COc1ccc(/C=C2\CCCCC2=O)cc1,0.1,-5.4,-3.6,11.7,-30.6,-2.4
CCOC(=O)[C@]12CCC=C1N(Cc1ccc3c(c1)OCO3)C(=O)[C@H](CC(=O)NCC13CC4CC(CC(C4)C1)C3)C2,nt,nt,nt,77.3*,7.4,nt
CC(=O)N/C(=C\c1ccccc1)C(=O)OCC(=O)NC1CCCC1,-2.0,1.5,-6.5,nt,149.7*,-1.6
C[C@@H]1CCCCO[C@@H](CN(C)CC2CCCCC2)[C@H](C)CN([C@@H](C)CO)C(=O)c2cc(NS(=O)(=O)c3ccc(F)cc3)ccc2O1,nt,nt,nt,42.3[16.7 µM],1.7,nt
SMILES,NSD2 HMT inh,EBV LMP1 NFkB,Shn3 3UTR inh,Env fusion inh,PAX8 reporter,Glyco luc inh
CC(C)(C)OC(=O)N(CCc1ccccc1)Cc1cccc(OCc2cccc(NC(=O)c3ccccc3)c2)c1,nt,3.4,45.2,66.1*,2.8,-7.1
O=C(c1ccccc1)C(CCc1ccccn1)CCc1ccccn1,0.7,-16.3,-22.6,-25.2,-83.5,-1.2
COc1cccc(S(=O)(=O)N(C)C[C@@H]2Oc3cc(C#CCC(C)C)ccc3S(=O)(=O)N([C@H](C)CO)C[C@H]2C)c1,nt,nt,nt,71.0*[16.7 µM],nt,nt
Cc1cc[n+](-c2[nH]c(=O)sc2/C=N/N=C(\[O-])c2ccccc2)cc1,1.3,-27.9,7.5,3.8,5.7,-2.0
O=C(N[C@@H]1CC[C@@H](CCNS(=O)(=O)c2ccccc2)O[C@@H]1CO)c1cccnc1,nt,nt,nt,4.0[16.7 µM],-4.2,nt
CC(C)C[C@H]1CNC(=S)N1C[C@H]1CCCN1C[C@H](Cc1ccc(O)cc1)N1C[C@H](Cc2ccccc2)N(CC2CCCCC2)C1=S,nt,nt,19.5,111.8*,18.8,-10.1
COc1ccc(CNC(=O)N(C)C[C@@H]2OCc3ccccc3-c3ccccc3C(=O)N([C@H](C)CO)C[C@H]2C)cc1,nt,nt,nt,6.1[16.7 µM],0.7,nt
CCCNC(=O)C[C@@H]1C[C@@H]2c3cc(NS(=O)(=O)c4ccc(OC)cc4)ccc3O[C@@H]2[C@H](CO)O1,nt,nt,nt,-49.6[16.7 µM],-7.9,nt
CCOC(=O)c1c(C)oc2c1c(C(c1ccccc1)N1CCOCC1)c(O)c1ccccc12 (stereo not given),-0.4,-70.0,-96.8,-362.1,-12.5,17.1
COc1ccc(NC(=O)N[C@@H]2CC[C@H](CCNC(=O)Cc3ccncc3)O[C@@H]2CO)cc1,nt,nt,nt,7.2[16.7 µM],-7.9,nt
CN1C(=O)c2cc(NS(C)(=O)=O)ccc2OC[C@H]2O[C@H](CC(=O)NC3CCCCC3)CC[C@H]21,nt,nt,nt,-14.3[16.7 µM],-7.8,nt
C=CCn1c(SCC(=O)Nc2nc(C)cs2)nnc1C(NC(=O)c1ccccc1)C(C)C (stereo not given),-0.1,-1.4,-8.7,111.8*,nt,0.6
CO[C@@H](CN(C)C(=O)C1CC1)[C@H](C)CN(C(=O)Nc1ccc(C(F)(F)F)cc1)[C@@H](C)CO,nt,nt,nt,3.5[16.7 µM],5.8,nt
C[C@@]12C(=O)Nc3cc(Cl)ccc3C(=O)N1[C@H]1c3cc(Cl)ccc3OC[C@@H]1[C@@H]2c1ccccc1,nt,1.6,26.8,nt,44.3,22.5
